Experimental findings from PubChem BioAssay (EPA / NIEHS) are described below.

A word on the AC50: it is the concentration at which the activity in the assay is half-maximal.

Inconclusive results are not listed. Calls of active or inactive are those of the source. The calls were made as follows: active = hit-call score of the fitted dose curve at least 0.9, where 1 is the maximum; inconclusive = response in the unintended direction; inactive = score below 0.9.

Chain of Cytochrome P450 3A4 (Homo sapiens) (P08684 whole entry, looked up): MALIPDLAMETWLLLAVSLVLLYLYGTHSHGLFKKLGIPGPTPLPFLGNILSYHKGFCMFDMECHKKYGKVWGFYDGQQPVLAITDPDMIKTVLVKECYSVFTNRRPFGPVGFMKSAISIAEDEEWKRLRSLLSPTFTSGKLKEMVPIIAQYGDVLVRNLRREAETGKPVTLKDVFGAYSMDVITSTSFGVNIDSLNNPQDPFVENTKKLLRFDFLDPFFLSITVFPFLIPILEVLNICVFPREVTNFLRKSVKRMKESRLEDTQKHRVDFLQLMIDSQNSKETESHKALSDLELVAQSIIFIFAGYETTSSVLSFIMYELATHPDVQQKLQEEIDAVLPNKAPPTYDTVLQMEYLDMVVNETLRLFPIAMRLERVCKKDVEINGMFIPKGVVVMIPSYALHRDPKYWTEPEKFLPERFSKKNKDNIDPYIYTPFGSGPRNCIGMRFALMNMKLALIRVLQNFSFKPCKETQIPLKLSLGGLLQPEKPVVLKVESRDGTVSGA

Read-out in the assay: Cytochrome P450 3A4 (Homo sapiens) (UniProt P08684)
The assay can be described thus: CLD_CYP3A4_48hr: CellzDirect (CLD) Gene Expression Assay for xenobiotic metabolism (CYP3A4) at 48 hours (AID 2283698). As for the experimental part:
CLD_48hr is a cell-based, multiplexed-readout assay that uses hepatocyte, a human liver primary cell, with measurements taken at 48 hours after chemical dosing in a 96-well plate.CLD_CYP3A4_48hr is one of 16 assay component(s) measured or calculated from the CLD_48hr assay. It is designed to make measurements of mRNA induction, a form of inducible reporter, as detected with chemiluminescence signals by Quantitative Nuclease Protection Assay (qNPA) technology.Data from the assay component CLD_CYP3A4_48hr was analyzed at the endpoint, CLD_CYP3A4_48hr, in the positive analysis fitting direction relative to DMSO as the negative control and baseline of activity. Using a type of inducible reporter, gain-of-signal activity can be used to understand changes in the reporter gene as they relate to the gene CYP3A4. Furthermore, this assay endpoint can be referred to as a primary readout. To generalize the intended target to other relatable targets, this assay endpoint is annotated to the cyp intended target family, where subfamily is xenobiotic metabolism.
Human hepatocyte cultures were treated daily for two consecutive days with fresh dosing solutions containing appropriate concentrations of the 320 ToxCast chemicals (chemical identities were blinded to CellzDirect and other ToxCast collaborators), vehicle control (0.2% DMSO), and positive control inducers as summarized in Table 1. Due to the large number of treatment groups and chemicals examined, the ToxCast chemicals were divided into two groups (spanning two independent cultures of hepatocytes from separate donor preparations (Hu778: ToxCast plates 1 and 2; Hu776: ToxCast plates 3 and 4). Each preparation of human hepatocyte cultures was treated with respective vehicle control, medium only control, set of six positive controls/reference chemicals for the five hepatic receptor pathways, and a subset of eight of the ToxCast chemicals (indoxacarb, pyrithiobac-sodium, norflurazon, cyhalofop-butyl, methomyl, thiram, acetochlor, and propiconazole). These replicate data, coupled with internal replicates designed within the blinded ToxCast chemical library, provided additional data to evaluate interindividual differences between hepatocyte preparations and their potential impact on chemical profiles.Cell morphology and integrity were evaluated using phase-contrast microscopy as an indicator of hepatocyte cell health (Tyson & Green, 1987). Cultures for each treatment group (i.e., media, vehicle [0.2% DMSO], positive control inducers [multiple concentrations], and the ToxCast chemicals [multiple concentrations]) were observed and cell morphology was assessed relative to vehicle control cultures at each harvest time point (0, 6, 24, or 48 h). […] Images were evaluated at the conclusion of the study to assess changes in cell integrity and account for the effects of chemical exposure on uncharacteristic changes in concentration-dependent gene expression profiles. The results from these determinations of apparent cytotoxicity were annotated (yes/no) alongside the corresponding qNPA data for reference.At the conclusion of each treatment period, hepatocyte cultures (96-well) were washed with 1 volume of HBSS, lysed by addition of 25 ul ArrayPlate lysis buffer (HTG, Tucson, AZ), and 70 ul/well of Denaturation Oil, denatured by incubation at 95C for 10 min, and frozen at approximately -70C until analysis by nuclease protection assay (qNPA) (Roberts et al., 2007). For qNPA analysis, cell lysates were thawed at 50C for approximately 30 min, qNPA probes were added, and samples were incubated at 95C for 10 min to begin the detection process by denaturing the target RNA, dissociating the duplexes and secondary structure hybridization. At the conclusion of the hybridization period, S1 nuclease reagent was added to each sample to digest all nonprotected nucleotides at 50C for 60-90 min. […]
As to `CCc1cnc(C2=NC(C)(C(C)C)C(=O)N2)c(C(=O)O)c1` (stereo not given), the call was inactive.

For the compound `CCOP(=S)(Oc1cnc(C(C)(C)C)nc1)OC(C)C` (stereo not given), the half-maximal activity concentration (AC50) was 0.383 µM (active). On to `CNC(=O)ON=C(C)SC`, for which the result was inactive. Regarding `CC(C1CC1)C(O)(Cn1cncn1)c1ccc(Cl)cc1` (stereo not given), the AC50 is 20 µM (active). Turning to `COP(=O)(OC)OC(Br)C(Cl)(Cl)Br` (stereo not given), the call was inactive. With `N#CSCSC#N`, the compound was classed as inactive.

For the compound `CCC(=O)Nc1ccc(Cl)c(Cl)c1`, the call was inactive. With `CCc1cccc(CC)c1N(COC)C(=O)CCl`, the call was inactive. Turning to `Cc1ccn2nc(S(=O)(=O)Nc3c(F)cccc3F)nc2n1`, the half-maximal activity concentration (AC50) is 3.97 µM (active).

As to `CCCOc1nn(C(=O)NS(=O)(=O)c2ccccc2C(=O)OC)c(=O)n1C`, the concentration at half-maximal activity (AC50) was 36.4 µM (active). Take `COP(=O)(OC)SCn1c(=O)oc2cc(Cl)cnc21`: the compound was called inactive. Turning to `C#CCC1=C(C)C(OC(=O)C2C(C=C(C)C)C2(C)C)CC1=O` (stereo not given), the half-maximal activity concentration (AC50) is 14.1 µM (active). Regarding `CN(C)NC(=O)CCC(=O)O`, the result was inactive.

As for `CCC(CC)Nc1c([N+](=O)[O-])cc(C)c(C)c1[N+](=O)[O-]`, the AC50 was 20 µM (active). For the compound `CC(C)N(C(=O)SCC(Cl)=C(Cl)Cl)C(C)C`, the AC50 was 3.07 µM (active). For the compound `CC(C)=CC1C(C(=O)OCN2C(=O)C3=C(CCCC3)C2=O)C1(C)C` (stereo not given), the AC50 is 0.152 µM (active). `CCCCN(CC)c1c([N+](=O)[O-])cc(C(F)(F)F)cc1[N+](=O)[O-]`: the half-maximal activity concentration (AC50) is 6.48 µM (active).

With `CC[C@H](C)[C@H]1O[C@]2(C=C[C@@H]1C)C[C@@H]1C[C@@H](C/C=C(\C)[C@@H](O[C@H]3C[C@H](OC)[C@@H](O[C@H]4C[C@H](OC)[C@@H](NC)[C@H](C)O4)[C@H](C)O3)[C@@H](C)/C=C/C=C3\CO[C@@H]4[C@H](O)C(C)=C[C@@H](C(=O)O1)[C@]34O)O2`, the call was inactive. As to `CCNc1nc(Cl)nc(NC(C)(C)C#N)n1`, the concentration at half-maximal activity (AC50) was 20 µM (active).

Turning to `CNc1cnn(-c2cccc(C(F)(F)F)c2)c(=O)c1Cl`, the AC50 was 13.6 µM (active).

`CCOP(=O)(SC(C)CC)N1CCSC1=O` (stereo not given): the concentration at half-maximal activity (AC50) was 5.18 µM (active).

As for `CCc1cccc(C)c1N(C(=O)CCl)C(C)COC` (stereo not given), the AC50 was 3.97 µM (active). On to `CN(C)[C@@H]1C(=O)C(C(N)=O)=C(O)[C@@]2(O)C(=O)C3=C(O)c4c(O)cccc4[C@@](C)(O)[C@H]3[C@H](O)[C@@H]12`, for which the compound was called inactive. Take `Cc1nn(-c2cc(NS(C)(=O)=O)c(Cl)cc2Cl)c(=O)n1C(F)F`: the half-maximal activity concentration (AC50) was 2.46 µM (active). Turning to `Nc1c(Cl)cc([N+](=O)[O-])cc1Cl`, the call was inactive. `CSc1nc(NC(C)C)nc(NC(C)C)n1`: the AC50 is 3.24 µM (active). For the compound `Cc1cc(C2CC2)nc(Nc2ccccc2)n1`, the outcome was inactive. For the compound `CCOP(=O)(OCC)Oc1cc(C)nc(C(C)C)n1`, the AC50 is 20 µM (active). The same measure, in the same setting: to `CON=C(C(=O)OC)c1ccccc1CON=C(C)c1cccc(C(F)(F)F)c1` belongs 13.1 µM (active).

Take `CC(=NC#N)N(C)Cc1ccc(Cl)nc1`: the compound was called inactive. On to `CCOP(=S)(OCC)OC(Cl)C(Cl)(Cl)Cl` (stereo not given), for which the half-maximal activity concentration (AC50) is 9.51 µM (active).

As for `CCCSP(=O)(OCC)Oc1ccc(Br)cc1Cl` (stereo not given), the concentration at half-maximal activity (AC50) is 7.57 µM (active). For the compound `CC1=NNC(=O)N(/N=C/c2cccnc2)C1`, the outcome was inactive.

For `CCCCSP(=O)(SCCCC)SCCCC`, the AC50 was 20 µM (active).

For `CCOP(=S)(OCC)SCCSCC`, the concentration at half-maximal activity (AC50) was 20 µM (active). Consider `C[Si](Cn1cncn1)(c1ccc(F)cc1)c1ccc(F)cc1`, for which the AC50 is 0.536 µM (active). With `CC(C)[C@H](C(=O)O[C@H](C#N)c1cccc(Oc2ccccc2)c1)c1ccc(Cl)cc1`, the AC50 was 20 µM (active). As to `COc1cccc(C(=O)NN(C(=O)c2cc(C)cc(C)c2)C(C)(C)C)c1C`, the AC50 is 1.42 µM (active). Consider `FC(F)C(F)(F)OCC(Cn1cncn1)c1ccc(Cl)cc1Cl` (stereo not given), for which the AC50 is 1.89 µM (active). As to `CCCCOC(=O)c1ccccc1C(=O)O`, the outcome was inactive.
